Data published in PubChem BioAssay (NCI).
This is part of a sample that, as a whole, favours compounds with a hit. Of some 83,000 tested, about 20% had one in any assay.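 96-well plates, one dose, 48 hours. Percent growth reported; active if below 10.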 Unmarked numbers belong to inactive results. Activity calls are given as the source filed them.

Assays:
Experiment in all cases: NCI-60 one-dose screen, 48 h (100 = growth as untreated, 0 = no growth, -100 = all killed)
Settings in all cases: 10 µM
SK-MEL-2 melanoma = tested on: SK-MEL-2 melanoma
EKVX NSCLC = tested on: EKVX NSCLC
UO-31 renal = tested on: UO-31 renal
TK-10 renal = tested on: TK-10 renal
ACHN renal = tested on: ACHN renal
CAKI-1 renal = tested on: CAKI-1 renal
A498 renal = tested on: A498 renal
CCRF-CEM leukemia = tested on: CCRF-CEM leukemia
MOLT-4 leukemia = tested on: MOLT-4 leukemia
SR leukemia = tested on: SR leukemia
RPMI-8226 leukemia = tested on: RPMI-8226 leukemia
OVCAR-8 ovarian = tested on: OVCAR-8 ovarian
OVCAR-5 ovarian = tested on: OVCAR-5 ovarian
OVCAR-4 ovarian = tested on: OVCAR-4 ovarian
SK-OV-3 ovarian = tested on: SK-OV-3 ovarian
IGROV1 ovarian = tested on: IGROV1 ovarian
OVCAR-3 ovarian = tested on: OVCAR-3 ovarian
HS 578T breast = tested on: HS 578T breast
NCI/ADR-RES ovarian = tested on: NCI/ADR-RES ovarian

Row | SMILES | growth (SK-MEL-2 melanoma) | growth (EKVX NSCLC) | growth (UO-31 renal) | growth (TK-10 renal) | growth (ACHN renal) | growth (CAKI-1 renal) | growth (A498 renal) | growth (CCRF-CEM leukemia) | growth (MOLT-4 leukemia) | growth (SR leukemia) | growth (RPMI-8226 leukemia) | growth (OVCAR-8 ovarian) | growth (OVCAR-5 ovarian) | growth (OVCAR-4 ovarian) | growth (SK-OV-3 ovarian) | growth (IGROV1 ovarian) | growth (OVCAR-3 ovarian) | growth (HS 578T breast) | growth (NCI/ADR-RES ovarian)
1 | CCCCCCCOc1cccc(/C=C2/C(=O)N=C3SCCCN32)c1 | 83% | 74.2% | 61.9% | 75.7% | 79.2% | 84.9% | 97.6% | 60.4% | 50.2% | 47.9% | 40.8% | 71.6% | 91.2% | 63.1% | 88% | 79.9% | 50.9% | 91.4% | 56.8%
2 | CCC(OC(=O)CC(C)C)c1ccccc1 (configuration not stated) | 100% | 99.4% | 95.1% | 91.1% | 104% | 97.9% | 102% | 104% | 98.1% | 101% | 105% | 93.4% | 104% | 112% | 102% | 111% | 107% | 104% | 98.8%
3 | COC(=O)[C@]12CC[C@@H](C)[C@H](C)[C@@H]1C1=CC[C@@H]3[C@@]4(C)C/C(=N\O)[C@H](O)[C@@]5(C)COC(=C45)C[C@@]3(C)[C@]1(C)CC2 | -91.3% (active) | -68.6% (active) | -85.6% (active) | -91.2% (active) | -80.9% (active) | -80.7% (active) | -88.8% (active) | -49% (active) | -62.9% (active) | -39.2% (active) | -41% (active) | -78.3% (active) | -75.4% (active) | -79.1% (active) | -91.9% (active) | -58.4% (active) | -98.1% (active) | -33.6% (active) | -62.5% (active)
4 | CCCc1ccnc(NS(=O)(=O)c2ccc(N)cc2)n1 | 97.7% | 58.5% | 86.5% | 93.4% | 112% | 103% | 79.2% | 46.4% | 81.9% | 72.2% | 41.4% | 75.2% | 117% | 54.7% | 95.9% | 96.4% | 73.5% | 82% | 112%
5 | CC(=O)Nc1ccc(Sc2ccc(NC(C)=O)cc2)cc1 | 98.9% | 96.3% | 81% | 92.2% | 95.9% | 95.3% | 106% | 89.8% | 71.6% | 92.9% | 99% | 94.7% | 95.8% | 102% | 82% | – | 102% | 104% | 95.7%
6 | CC1(C)CNC(=O)N1 | 98.8% | 96% | 87.7% | 97.7% | 110% | 97.1% | 95.5% | 95.4% | 101% | 95.2% | 95.8% | 99.8% | 108% | 99.7% | 95.6% | 99.9% | 108% | 98.8% | 109%
7 | C[N+]1=C(/C=C/c2ccc(I)cc2)C(C)(C)c2ccccc21 | 95.6% | 91.5% | 83.5% | 89.2% | 94.7% | 94.4% | 104% | 2.26% (active) | 8.77% (active) | -8.97% (active) | 71.8% | 67.5% | 90.1% | 109% | 107% | 92.3% | 34.4% | 101% | 101%
8 | CNC(=S)Sc1ccc([N+](=O)[O-])cc1[N+](=O)[O-] | 90.7% | 72.1% | 60.2% | 84.3% | 37.3% | 27% | 80.6% | 12.7% | 43.7% | 17.3% | 13.7% | 81.3% | 93.7% | 77.1% | 80.2% | 104% | 36.3% | 88.2% | 92.5%
9 | COc1ccc(-c2nnc(SCC(=O)c3ccccc3)o2)cc1 | 95.6% | 97.9% | 99.4% | 89.1% | 97.5% | 94.7% | 85.1% | 59.5% | 95.2% | 100% | 89% | 109% | 100% | 108% | 102% | – | 105% | 103% | 91.9%
10 | NC1CCC(Nc2nc(NCc3ccc(-c4ccccc4O)nc3)c3ncn(C4CCCC4)c3n2)CC1 (configuration not stated) | -81.4% (active) | -20.1% (active) | 14.2% | 0.221% (active) | -3.2% (active) | 14.1% | -82.1% (active) | -5.6% (active) | -11.2% (active) | -41.3% (active) | -28% (active) | 7.26% (active) | 19.3% | 6.5% (active) | 8.5% (active) | 8.35% (active) | -6.34% (active) | – | 10.3%
11 | CCCC(C)c1ccc(OCCCCCCN2CCNCC2)cc1 (configuration not stated) | 79% | 67.3% | 78.7% | 85% | 49.5% | 18.2% | 50.5% | 4.49% (active) | -27.6% (active) | -24.7% (active) | -9.35% (active) | 36.8% | 80.8% | 62.2% | 87% | 64.7% | 62.6% | 68.1% | 54.3%
12 | CCCCCCCCCCN=C(c1ccc(N(C)C)cc1)c1ccc(N(C)C)cc1 | 23.3% | 29.3% | 52.8% | 55.7% | 43.3% | 35.7% | -9.41% (active) | 28.1% | 24.6% | 23% | 24.3% | 30.9% | 71.5% | 59.8% | 16.6% | – | 2.1% (active) | 26.7% | -3.13% (active)
13 | C=CCc1cc(Nc2c3ccc(Cl)cc3nc3ccc(OC)cc23)cc(CN(CC)CC)c1O | 18.5% | 0.403% (active) | 5.47% (active) | 12.7% | 4.15% (active) | 7.85% (active) | 20.6% | 5.06% (active) | -20.3% (active) | -20.4% (active) | -25.7% (active) | 8.73% (active) | 47.5% | 9.26% (active) | 1.21% (active) | 25.5% | 6.47% (active) | – | 43.9%
14 | C=C1C(=O)O[C@H]2[C@H]1CC/C(COC(=O)OCCCCCOC(=O)OC/C1=C/CC[C@@]3(C)O[C@H]3[C@H]3OC(=O)C(=C)[C@@H]3CC1)=C\CC[C@@]1(C)O[C@@H]21 | -30% (active) | -4.3% (active) | -54.9% (active) | -87.6% (active) | -65.7% (active) | -68.5% (active) | -34.2% (active) | 1.79% (active) | -7.49% (active) | -20.1% (active) | -3.28% (active) | -4.61% (active) | -36.2% (active) | -43% (active) | 54.6% | – | -97.5% (active) | 33.8% | 42.5%
15 | Nc1ccn([C@@H]2O[C@H](COP(=O)(O)O[C@@H]3C[C@H](n4cc(F)c(=O)[nH]c4=O)O[C@@H]3COP(=O)(O)O[C@@H]3C[C@H](n4cc(F)c(=O)[nH]c4=O)O[C@@H]3COP(=O)(O)O[C@@H]3C[C@H](n4cc(F)c(=O)[nH]c4=O)O[C@@H]3COP(=O)(O)O[C@@H]3C[C@H](n4cc(F)c(=O)[nH]c4=O)O[C@@H]3COP(=O)(O)O[C@@H]3C[C@H](n4cc(F)c(=O)[nH]c4=O)O[C@@H]3COP(=O)(O)O[C@@H]3C[C@H](n4cc(F)c(=O)[nH]c4=O)O[C@@H]3COP(=O)(O)O[C@@H]3C[C@H](n4cc(F)c(=O)[nH]c4=O)O[C@@H]3COP(=O)(O)O[C@@H]3C[C@H](n4cc(F)c(=O)[nH]c4=O)O[C@@H]3COP(=O)(O)O[C@@H]3C[C@H](n4cc(F)c(=O)[nH]c4=O)O[C@@H]3COP(=O)(O)O[C@@H]3C[C@H](n4cc(F)c(=O)[nH]c4=O)O[C@@H]3COP(=O)(O)OCCOCCOCCOCCOCCOCCO)[C@H](O)C2O)c(=O)n1 (some centres not stated) | 60.2% | 52% | 13.5% | 56.3% | 11.7% | 26.7% | 46.5% | 21.4% | 26.8% | 44.3% | 50.1% | 40.7% | 89.9% | 84% | 32% | – | 64.5% | 111% | 39.5%
16 | CN1/C(=C\C(I)C(I)C2=[N+](C)c3ccccc3C2(C)C)C(C)(C)c2ccccc21 (configuration not stated) | -13% (active) | 7.21% (active) | -1.6% (active) | 18.7% | 4.88% (active) | 21.5% | -2.55% (active) | 12.1% | -12.5% (active) | 8.27% (active) | -10.4% (active) | 7.15% (active) | 24.9% | 21.6% | -8.39% (active) | 25% | 13.3% | 42.8% | 73%
